Data as given in PubChem BioAssay (NCATS).
Results filed as inconclusive are left out. Active and inactive are the calls of the source. Calls follow the shape of the dose curve; as a rule, active = well fitted cell-killing curve with a large enough effect; inconclusive = small, poorly fitted or top-dose-only effect, or effect the other way; inactive = no such curve, though single readings can be large or run the other way.

Experiment: Quantitative High-Throughput drug screen in 47 multiple myeloma cell lines against the NCATS MIPE library collection: AMO1_DSMZ cell viability assay (AID 1918927; also: nearly all actives have a fitted effect of over 30% in size)
Details: AMO1 myeloma cells viability, CellTiter-Glo ATP luminescence, 48 h; series mostly up to 45.8 µM; viability, % of DMSO: at the top concentration
Description: PI: Beverly A. Mock Ph.D.
Laboratory of Cancer Biology and Genetics,
Center for Cancer Research, National Cancer Institute,
National Institute of Health, Bethesda, Maryland
Drug resistance and disease progression are common in multiple myeloma (MM) patients, underscoring the need for new therapeutic combinations. […] We hypothesized that effective combinations would reduce MYC expression and enhance p16 activity. […] These preclinical data identify potentially useful drug combinations for evaluation in drug-resistant MM and reveal potential mechanisms of combined drug sensitivity.
Described herein is the primary MIPE qHTS used to cherrypick compounds. Validated compounds were then further tested for potential synergistic activiy.
[1] Peat TJ, Gaikwad SM, Dubois W, Gyabaah-Kessie N, Zhang S, Gorjifard S, Phyo Z, Andres M, Hughitt VK, Simpson RM, Miller MA, Girvin AT, Taylor A, Williams D, D'Antonio N, Zhang Y, Rajagopalan A, Flietner E, Wilson K, Zhang X, Shinn P, Klumpp-Thomas C, McKnight C, Itkin Z, Chen L, Kazandijian D, Zhang J, Michalowski AM, Simmons JK, Keats J, Thomas CJ, Mock BA. Drug combinations identified by high-throughput screening promote cell cycle transition and upregulate Smad pathways in myeloma. Cancer Lett. 2023 Aug 1;568:216284. doi: 10.1016/j.canlet.2023.216284. Epub 2023 Jun 24. PMID: 37356470; PMCID: PMC10408729.
SEQUENCE No. (e.g., 1, 2, 3, etc.); […] (e.g., Cells, Incubation, Reagent, etc.); VALUE and DESCRIPTION.
1; Cells; 5 uL; white, solid bottom 1536-well Greiner assay plate.
2; Compounds; 23 nL; Kalypsis pin tool (Wako USA) equipped with a 1536-well pin head to transfer to the assay plates.
3; Incubation; 48 hours; 37C incubation.
4; Reagent;5uL; CellTiter Glo (Promega).
5; Detector; 425V; Luminescence; Viewlux PerkinElmer.
NOTES (numbers refer to Sequence numbers above)
1. The cell-based screening methods employed in this study were like those previously published. Briefly, the corresponding myeloma cell lines were screened in 1,536-well plates with 500 cells, 5-uL per well for inhibition of cell viability (assessed by measuring ATP levels with CellTiterGlo).
2. NCATS MIPE 4.0 library of approved and investigational drugs were added using the Kalypsis pin tool. Wells treated with DMSO only for 100% viability and media only wells for 0% viability were used as controls.
3. The assay plates were covered and incubated for 48 hours in a 37C, 5% CO2 incubator with controlled humidity.
4. After 48 hours, CellTilter-GloTM luminescent substrate mix (Promega) reagent was added to the assay plate and plates we incubated for 5 min at room temperature.
5. Signal was measured as median relative luminescence units on a ViewLux (PerkinElmer) multiplate reader.
[1] Heske CM, Davis MI, Baumgart JT, Wilson K, Gormally MV, Chen L, Zhang X, Ceribelli M, Duveau DY, Guha R, Ferrer M, Arnaldez FI, Ji J, Tran HL, Zhang Y, Mendoza A, Helman LJ, Thomas CJ. Matrix Screen Identifies Synergistic Combination of PARP Inhibitors and Nicotinamide Phosphoribosyltransferase (NAMPT) Inhibitors in Ewing Sarcoma. Clin Cancer Res. 2017 Dec 1;23(23):7301-7311. doi: 10.1158/1078-0432.CCR-17-1121. Epub 2017 Sep 12. PMID: 28899971; PMCID: PMC6636827.
Potency is read from the fitted curve at half-maximal effect.

Structure (SMILES)	viability, % of DMSO	Potency
CCN(CC)C(=O)c1ccc(C2=CC3(CCNCC3)Oc3cccc(O)c32)cc1	122% (inactive)	
O=c1cccc2n1CC1CNC[C@H]2C1		13.2 µM (active)
C=CCON=C(C[C@H]1O[C@@H]2O[C@]3(C)CC[C@@H]4[C@H](C)CC[C@@H]([C@H]1C)[C@@]24OO3)[C@H]1O[C@@H]2O[C@]3(C)CC[C@H]4[C@H](C)CC[C@@H]([C@@H]1C)[C@@]24OO3		0.118 µM (active)
COc1cc([C@@H]2c3cc4c(cc3[C@@H](O)C3COC(=O)C32)OCO4)cc(OC)c1O (stereo not given in full)		0.001 µM (active)
CC1=C(O)C(=O)C=C2C1=CC=C1[C@@]2(C)CC[C@@]2(C)[C@@H]3C[C@](C)(C(=O)O)CC[C@]3(C)CC[C@]12C		0.526 µM (active)
Cc1ccccc1-n1c(Cn2cnc3c(N)ncnc32)nc2cccc(C)c2c1=O		0.833 µM (active)
CC(C)(O)C(=O)Nc1ccc([N+](=O)[O-])c(C(F)(F)F)c1		11.8 µM (active)
CC(=Cc1csc(C)n1)[C@@H]1C[C@H]2O[C@]2(C)CCC[C@H](C)[C@@H](O)[C@@H](C)C(=O)C(C)(C)[C@@H](O)CC(=O)O1		0.001 µM (active)
CSCC[C@@H](NC(=O)[C@@H](Cc1ccccc1)NC(=O)CNC(=O)CNC(=O)[C@@H](N)Cc1ccc(O)cc1)C(=O)O	122% (inactive)	
O=C(Nc1ccncc1)C(=O)c1cn(Cc2ccc(Cl)cc2)c2ccccc12		0.0166 µM (active)
CCOC(=O)Nc1ccc(NCc2ccc(F)cc2)cc1N	117% (inactive)	
CC(=O)OCC1=C(C(=O)O)N2C(=O)[C@@H](N)[C@@H]2SC1		23.5 µM (active)
O=C(NCC1CCOCC1)c1cnc(Nc2ccc(Cl)cc2Cl)nc1C(F)(F)F		18.7 µM (active)
Cc1c(N)nc([C@H](CC(N)=O)NC[C@@H](N)C(N)=O)nc1C(=O)N[C@H](C(=O)N[C@@H](C)[C@H](O)[C@@H](C)C(=O)N[C@@H](C(=O)NCCc1nc(-c2nc(C(=O)NCCC[S+](C)C)cs2)cs1)[C@@H](C)O)C(O[C@H]1O[C@H](CO)[C@H](O)[C@@H](O)[C@@H]1O[C@H]1O[C@H](CO)[C@@H](O)[C@H](OC(N)=O)[C@H]1O)c1cnc[nH]1 (stereo not given in full)		0.296 µM (active)
CCc1c(C(=O)C(N)=O)c2c(OCC(=O)O)cccc2n1Cc1ccccc1	104% (inactive)	
O=C(N[C@@H](COc1ccc2[nH]c(=O)[nH]c2c1)c1ccccc1)c1cccn(Cc2ccc(F)c(F)c2)c1=O		18.7 µM (active)
CC(C)[C@H]1C(=O)N[C@H](CO)Cc2c[nH]c3cccc(c23)N1C	103% (inactive)	
CC(C)(C)[C@]1(O)C[C@@H]2OC(=O)C[C@@]23C(=O)O[C@@H]2OC(=O)[C@H](O)C213 (stereo not given in full)	107% (inactive)	
COc1ccc2c(c1)[C@]13CCCCC1C(C2)N(C)CC3 (stereo not given in full)	94% (inactive)	
C[C@]12CC[C@H](O)CC1=CC[C@H]1[C@H]3CCC(=O)[C@@]3(C)CC[C@@H]12		18.7 µM (active)

Structure (SMILES)	viability, % of DMSO	Potency
C[C@@H]1CC[C@@]2(OC1)O[C@H]1C[C@H]3[C@@H]4CC=C5C[C@@H](O[C@@H]6O[C@H](CO)[C@@H](O[C@@H]7O[C@@H](C)[C@H](O)[C@@H](O)[C@@H]7O)[C@H](O)[C@@H]6O[C@@H]6O[C@@H](C)[C@H](O)[C@@H](O)[C@@H]6O)CC[C@]5(C)[C@@H]4CC[C@]3(C)[C@@H]1[C@H]2C		2.64 µM (active)
CCOC(=O)c1cncn1[C@H](C)c1ccccc1	96.9% (inactive)	
CC1(N2CCC(n3c([C@@H]4CCCNC4)nc4ccccc43)CC2)CCCCCCC1		26.4 µM (active)
Cc1c(C(=O)Nc2cccc(C(F)(F)F)c2)cc(-c2ccccc2)n1CCCN1CCOCC1		8.33 µM (active)
O=C1C=CC[C@@H]2[C@H]3CCCN4CCC[C@@H](CN12)[C@@H]34	108% (inactive)	
CC(C)N[C@@H]1CCn2c(=O)[nH]c3cccc(c32)[C@@H]1O		5.9 µM (active)
CN1CCN(c2ccc([N+](=O)[O-])c3no[n+]([O-])c23)CC1		16.6 µM (active)
CCNC(=O)C[C@@H]1N=C(c2ccc(Cl)cc2)c2cc(OC)ccc2-n2c(C)nnc21		0.372 µM (active)
COc1ccc(C(=O)c2c(C)n(CCN3CCOCC3)c3cc(I)ccc23)cc1		11.8 µM (active)
N=c1c2c(-c3ccccc3)c(-c3ccccc3)n(Cc3ccccc3)c2ncn1C1CCC(O)CC1 (stereo not given)		0.526 µM (active)
C[C@]12CC[C@@H]3[C@@H](CCC4=CC(=O)CC[C@@H]43)[C@@H]1CC[C@@H]2OC(=O)CCc1ccccc1	130% (inactive)	
O=C(Oc1ccc([N+](=O)[O-])cc1)N1CCN(Cc2cccc(Oc3ccccc3)c2)CC1	87.5% (inactive)	
C[C@@H]1[C@H](O)[C@@H](C)C=CC=CCCC=CC=CC=CC=C[C@H](O[C@H]2O[C@@H](C)[C@H](O)[C@@H](N)[C@@H]2O)CC2O[C@](O)(C[C@@H](O)[C@H](O)CC[C@@H](O)C[C@@H](O)C[C@@H](O)CC(=O)O[C@H]1C)C[C@H](O)[C@H]2C(=O)O	133% (inactive)	
O=C(O)CNC(=O)c1c(O)c2ccccc2n(Cc2ccccc2)c1=O	119% (inactive)	
COc1ccc2c(c[n+](C)c3c4cc5c(cc4ccc23)OCO5)c1OC		6.62 µM (active)
COc1ccc(N(C(=O)Oc2c(C)cccc2C)c2ccnc(Nc3ccc(N4CCN(C)CC4)cc3)n2)c(OC)c1		1.48 µM (active)
C=C[C@@H]1CN2CCC1C[C@@H]2[C@@H](O)c1ccnc2ccccc12 (stereo not given in full)		5.9 µM (active)
CCC(=O)OC1CCC2C3CCC4=CC(=O)CC[C@@]4(C)C3CC[C@]12C (stereo not given in full)	86.7% (inactive)	
CCOC(=O)c1c(C(C#N)=CN)c2ccc(Cl)c(Cl)c2n1C	100% (inactive)	
CCN1CCN(C(=O)Cc2ccc(Nc3ncc(F)c(Nc4ccc(C(=O)Nc5ccccc5Cl)cc4)n3)cc2)CC1		1.05 µM (active)
